# ChEMBL document CHEMBL2218924, “A broad activity screen in support of a chemogenomic map for kinase signalling research and drug discovery” (Biochem J, 2013)
# Assays:
# [1] = target: T1, Testis-specific serine/threonine-protein kinase 1 (Homo sapiens) (UniProt Q9BXA7); conditions: at 1 µM
# T1 sequence (whole entry): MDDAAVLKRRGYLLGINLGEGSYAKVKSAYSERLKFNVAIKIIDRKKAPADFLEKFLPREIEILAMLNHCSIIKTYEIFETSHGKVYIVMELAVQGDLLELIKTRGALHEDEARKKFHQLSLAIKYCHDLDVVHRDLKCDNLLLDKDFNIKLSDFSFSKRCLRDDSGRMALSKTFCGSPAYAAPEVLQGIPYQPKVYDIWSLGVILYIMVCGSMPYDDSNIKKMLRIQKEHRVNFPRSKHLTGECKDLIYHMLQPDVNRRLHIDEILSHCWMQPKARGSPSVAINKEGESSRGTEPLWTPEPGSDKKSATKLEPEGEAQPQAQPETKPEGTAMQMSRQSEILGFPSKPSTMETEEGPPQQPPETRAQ
# [2] = target: T1, Testis-specific serine/threonine-protein kinase 1 (Homo sapiens); conditions: at 10 µM
# [3] = target: T2, Testis-specific serine/threonine-protein kinase 2 (Homo sapiens) (UniProt Q96PF2); conditions: at 10 µM
# T2 sequence (whole entry): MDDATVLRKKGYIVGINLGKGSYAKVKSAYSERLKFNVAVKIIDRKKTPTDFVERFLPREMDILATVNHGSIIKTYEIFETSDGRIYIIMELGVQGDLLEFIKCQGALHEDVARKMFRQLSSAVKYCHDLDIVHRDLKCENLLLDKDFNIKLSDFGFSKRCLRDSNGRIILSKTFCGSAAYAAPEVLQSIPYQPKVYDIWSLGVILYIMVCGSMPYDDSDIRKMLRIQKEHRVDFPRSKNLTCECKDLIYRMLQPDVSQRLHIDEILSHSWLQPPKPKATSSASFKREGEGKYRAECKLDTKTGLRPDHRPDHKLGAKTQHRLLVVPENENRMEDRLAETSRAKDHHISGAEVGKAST
# [4] = target: T3, Tyrosine-protein kinase Tec (Homo sapiens) (UniProt P42680); conditions: at 1 µM
# T3 sequence (whole entry): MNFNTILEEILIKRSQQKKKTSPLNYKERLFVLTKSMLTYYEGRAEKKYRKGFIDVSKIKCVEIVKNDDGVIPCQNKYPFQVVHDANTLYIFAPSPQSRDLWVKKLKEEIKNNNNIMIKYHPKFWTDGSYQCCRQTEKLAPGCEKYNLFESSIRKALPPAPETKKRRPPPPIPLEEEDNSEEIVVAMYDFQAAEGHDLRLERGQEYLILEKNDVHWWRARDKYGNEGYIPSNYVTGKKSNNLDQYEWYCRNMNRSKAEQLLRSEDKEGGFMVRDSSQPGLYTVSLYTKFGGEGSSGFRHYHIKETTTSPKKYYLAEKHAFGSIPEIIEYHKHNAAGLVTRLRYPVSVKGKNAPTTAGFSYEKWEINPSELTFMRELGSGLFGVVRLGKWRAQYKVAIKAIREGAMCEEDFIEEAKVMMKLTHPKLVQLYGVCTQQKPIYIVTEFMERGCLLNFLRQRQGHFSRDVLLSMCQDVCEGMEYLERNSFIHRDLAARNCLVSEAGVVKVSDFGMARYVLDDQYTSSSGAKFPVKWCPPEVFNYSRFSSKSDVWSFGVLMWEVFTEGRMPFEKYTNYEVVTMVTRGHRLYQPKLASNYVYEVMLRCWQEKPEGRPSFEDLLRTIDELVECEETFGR
# [5] = target: T3, Tyrosine-protein kinase Tec (Homo sapiens); conditions: at 10 µM
# [6] = target: Angiopoietin-1 receptor (Homo sapiens) (UniProt Q02763); conditions: at 1 µM
# Chain of Angiopoietin-1 receptor (Homo sapiens) (Q02763 whole entry): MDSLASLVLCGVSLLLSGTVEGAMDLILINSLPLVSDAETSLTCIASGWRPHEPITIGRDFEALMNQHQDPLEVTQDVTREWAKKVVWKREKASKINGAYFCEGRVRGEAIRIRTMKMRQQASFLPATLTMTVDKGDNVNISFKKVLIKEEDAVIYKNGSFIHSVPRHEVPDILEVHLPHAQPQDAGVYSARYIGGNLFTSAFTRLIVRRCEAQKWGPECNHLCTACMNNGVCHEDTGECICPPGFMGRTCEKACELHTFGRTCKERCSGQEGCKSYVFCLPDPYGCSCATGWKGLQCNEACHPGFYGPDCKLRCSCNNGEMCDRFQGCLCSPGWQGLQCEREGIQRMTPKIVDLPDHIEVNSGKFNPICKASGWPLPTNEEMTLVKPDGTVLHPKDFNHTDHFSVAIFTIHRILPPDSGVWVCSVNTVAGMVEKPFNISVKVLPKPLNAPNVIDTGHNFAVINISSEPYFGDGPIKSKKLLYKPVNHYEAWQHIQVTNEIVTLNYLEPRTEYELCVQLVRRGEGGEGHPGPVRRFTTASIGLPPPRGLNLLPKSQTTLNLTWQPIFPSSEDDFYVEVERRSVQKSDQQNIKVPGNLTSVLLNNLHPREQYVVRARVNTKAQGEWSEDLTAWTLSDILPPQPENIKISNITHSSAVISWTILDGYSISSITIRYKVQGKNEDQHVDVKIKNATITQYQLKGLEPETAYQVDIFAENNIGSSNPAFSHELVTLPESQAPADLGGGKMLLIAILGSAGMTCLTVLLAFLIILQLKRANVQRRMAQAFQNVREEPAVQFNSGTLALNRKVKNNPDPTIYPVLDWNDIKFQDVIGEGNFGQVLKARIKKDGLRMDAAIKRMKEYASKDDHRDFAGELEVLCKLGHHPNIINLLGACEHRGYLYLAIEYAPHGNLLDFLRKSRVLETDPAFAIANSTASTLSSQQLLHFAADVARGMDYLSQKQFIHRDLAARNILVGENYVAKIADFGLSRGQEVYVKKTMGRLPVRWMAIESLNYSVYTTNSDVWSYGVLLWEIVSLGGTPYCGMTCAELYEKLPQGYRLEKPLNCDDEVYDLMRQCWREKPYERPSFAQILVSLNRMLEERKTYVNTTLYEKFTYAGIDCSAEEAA
# [7] = target: Angiopoietin-1 receptor (Homo sapiens) (UniProt Q02763); conditions: at 10 µM
# [8] = target: High affinity nerve growth factor receptor (Homo sapiens) (UniProt P04629); conditions: at 1 µM
# Chain of High affinity nerve growth factor receptor (Homo sapiens) (P04629 33-796 limits assumed): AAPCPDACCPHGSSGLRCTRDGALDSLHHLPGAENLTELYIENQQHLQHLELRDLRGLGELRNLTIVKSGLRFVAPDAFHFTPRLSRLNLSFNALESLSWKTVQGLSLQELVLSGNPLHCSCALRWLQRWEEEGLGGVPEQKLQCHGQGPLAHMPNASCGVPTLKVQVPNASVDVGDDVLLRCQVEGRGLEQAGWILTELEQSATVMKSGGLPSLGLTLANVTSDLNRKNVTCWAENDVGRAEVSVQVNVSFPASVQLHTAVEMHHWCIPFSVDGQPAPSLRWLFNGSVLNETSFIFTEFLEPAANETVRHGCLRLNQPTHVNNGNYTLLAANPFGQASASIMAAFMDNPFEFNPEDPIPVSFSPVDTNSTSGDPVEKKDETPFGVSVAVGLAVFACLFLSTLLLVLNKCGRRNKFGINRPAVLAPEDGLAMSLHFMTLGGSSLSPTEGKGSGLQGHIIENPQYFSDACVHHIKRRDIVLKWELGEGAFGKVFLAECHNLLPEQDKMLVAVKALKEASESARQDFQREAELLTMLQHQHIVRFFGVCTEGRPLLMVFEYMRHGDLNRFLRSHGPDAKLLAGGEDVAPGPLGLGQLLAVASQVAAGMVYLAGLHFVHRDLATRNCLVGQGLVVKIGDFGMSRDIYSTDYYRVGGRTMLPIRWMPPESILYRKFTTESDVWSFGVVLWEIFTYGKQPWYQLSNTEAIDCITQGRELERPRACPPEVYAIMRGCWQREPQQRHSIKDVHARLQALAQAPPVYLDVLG
# [9] = target: High affinity nerve growth factor receptor (Homo sapiens) (UniProt P04629); conditions: at 10 µM
# [10] = target: BDNF/NT-3 growth factors receptor (Homo sapiens) (UniProt Q16620); conditions: at 1 µM
# Chain of BDNF/NT-3 growth factors receptor (Homo sapiens) (Q16620 32-822 limits assumed): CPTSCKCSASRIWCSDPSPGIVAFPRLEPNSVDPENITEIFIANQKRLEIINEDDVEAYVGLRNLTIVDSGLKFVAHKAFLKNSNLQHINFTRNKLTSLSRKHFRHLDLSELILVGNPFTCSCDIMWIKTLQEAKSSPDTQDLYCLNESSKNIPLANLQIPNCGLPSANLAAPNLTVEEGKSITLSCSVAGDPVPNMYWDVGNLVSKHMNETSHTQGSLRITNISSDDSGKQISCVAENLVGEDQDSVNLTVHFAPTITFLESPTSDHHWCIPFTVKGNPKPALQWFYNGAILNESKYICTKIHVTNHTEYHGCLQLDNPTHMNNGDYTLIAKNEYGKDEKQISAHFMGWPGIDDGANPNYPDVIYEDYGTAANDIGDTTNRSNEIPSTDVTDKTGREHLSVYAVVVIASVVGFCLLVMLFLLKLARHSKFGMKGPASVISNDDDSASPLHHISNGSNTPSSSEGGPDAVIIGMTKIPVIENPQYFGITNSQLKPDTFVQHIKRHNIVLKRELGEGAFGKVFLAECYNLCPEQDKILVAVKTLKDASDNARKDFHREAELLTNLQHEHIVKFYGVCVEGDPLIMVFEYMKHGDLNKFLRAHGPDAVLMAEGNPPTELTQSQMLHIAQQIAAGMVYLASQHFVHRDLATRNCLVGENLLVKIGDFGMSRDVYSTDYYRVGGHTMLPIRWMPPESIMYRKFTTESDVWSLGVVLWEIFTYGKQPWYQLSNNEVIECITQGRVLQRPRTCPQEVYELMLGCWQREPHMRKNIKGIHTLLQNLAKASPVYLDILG
# [11] = target: BDNF/NT-3 growth factors receptor (Homo sapiens) (UniProt Q16620); conditions: at 10 µM
# [12] = target: T4, Tyrosine-protein kinase TXK (Homo sapiens) (UniProt P42681); conditions: at 1 µM
# T4 sequence (whole entry): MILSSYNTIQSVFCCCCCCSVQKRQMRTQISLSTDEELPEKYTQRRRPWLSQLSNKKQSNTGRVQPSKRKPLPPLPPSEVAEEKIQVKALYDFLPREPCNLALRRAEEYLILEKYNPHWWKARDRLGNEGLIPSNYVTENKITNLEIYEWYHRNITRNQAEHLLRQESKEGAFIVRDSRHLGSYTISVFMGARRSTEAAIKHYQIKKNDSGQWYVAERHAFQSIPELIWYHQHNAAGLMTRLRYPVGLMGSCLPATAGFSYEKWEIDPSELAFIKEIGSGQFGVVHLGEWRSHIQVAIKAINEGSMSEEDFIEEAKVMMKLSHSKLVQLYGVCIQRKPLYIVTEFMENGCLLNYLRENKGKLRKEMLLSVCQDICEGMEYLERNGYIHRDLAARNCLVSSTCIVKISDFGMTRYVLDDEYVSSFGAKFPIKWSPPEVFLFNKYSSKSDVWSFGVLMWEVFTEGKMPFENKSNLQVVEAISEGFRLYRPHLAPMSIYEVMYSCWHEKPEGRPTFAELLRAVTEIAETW
# [13] = target: T4, Tyrosine-protein kinase TXK (Homo sapiens); conditions: at 10 µM
# [14] = target: T5, Serine/threonine-protein kinase ULK2 (Homo sapiens) (UniProt Q8IYT8); conditions: at 1 µM
# T5 sequence (whole entry): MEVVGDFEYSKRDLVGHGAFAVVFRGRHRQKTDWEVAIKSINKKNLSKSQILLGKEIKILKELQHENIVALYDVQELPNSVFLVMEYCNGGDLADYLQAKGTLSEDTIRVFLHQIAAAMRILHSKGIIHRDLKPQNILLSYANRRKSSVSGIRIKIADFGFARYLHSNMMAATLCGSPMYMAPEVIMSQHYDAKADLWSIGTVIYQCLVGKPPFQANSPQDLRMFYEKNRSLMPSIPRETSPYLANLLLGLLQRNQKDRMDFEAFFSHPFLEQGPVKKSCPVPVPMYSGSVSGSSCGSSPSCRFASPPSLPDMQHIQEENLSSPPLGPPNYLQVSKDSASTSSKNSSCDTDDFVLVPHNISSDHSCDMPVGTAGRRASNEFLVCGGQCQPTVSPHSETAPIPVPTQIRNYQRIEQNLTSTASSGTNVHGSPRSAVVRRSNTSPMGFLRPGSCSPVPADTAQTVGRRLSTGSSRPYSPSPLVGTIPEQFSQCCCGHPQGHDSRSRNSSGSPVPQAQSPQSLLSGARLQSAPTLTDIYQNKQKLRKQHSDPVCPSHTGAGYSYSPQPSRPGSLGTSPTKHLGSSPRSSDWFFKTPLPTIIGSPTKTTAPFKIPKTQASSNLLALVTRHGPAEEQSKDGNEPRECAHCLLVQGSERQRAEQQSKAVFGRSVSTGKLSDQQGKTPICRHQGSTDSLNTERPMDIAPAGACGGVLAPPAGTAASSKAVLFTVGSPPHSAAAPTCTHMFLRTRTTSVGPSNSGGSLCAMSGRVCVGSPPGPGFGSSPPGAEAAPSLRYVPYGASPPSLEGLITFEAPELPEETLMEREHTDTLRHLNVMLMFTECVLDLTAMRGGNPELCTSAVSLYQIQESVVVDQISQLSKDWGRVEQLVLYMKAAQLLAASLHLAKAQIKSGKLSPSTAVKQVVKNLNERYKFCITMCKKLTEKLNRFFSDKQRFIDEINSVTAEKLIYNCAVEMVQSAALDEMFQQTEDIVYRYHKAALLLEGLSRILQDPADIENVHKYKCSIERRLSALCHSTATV
# [15] = target: T5, Serine/threonine-protein kinase ULK2 (Homo sapiens); conditions: at 10 µM
# [16] = target: T6, Serine/threonine-protein kinase ULK3 (Homo sapiens) (UniProt Q6PHR2); conditions: at 1 µM
# T6 sequence (whole entry): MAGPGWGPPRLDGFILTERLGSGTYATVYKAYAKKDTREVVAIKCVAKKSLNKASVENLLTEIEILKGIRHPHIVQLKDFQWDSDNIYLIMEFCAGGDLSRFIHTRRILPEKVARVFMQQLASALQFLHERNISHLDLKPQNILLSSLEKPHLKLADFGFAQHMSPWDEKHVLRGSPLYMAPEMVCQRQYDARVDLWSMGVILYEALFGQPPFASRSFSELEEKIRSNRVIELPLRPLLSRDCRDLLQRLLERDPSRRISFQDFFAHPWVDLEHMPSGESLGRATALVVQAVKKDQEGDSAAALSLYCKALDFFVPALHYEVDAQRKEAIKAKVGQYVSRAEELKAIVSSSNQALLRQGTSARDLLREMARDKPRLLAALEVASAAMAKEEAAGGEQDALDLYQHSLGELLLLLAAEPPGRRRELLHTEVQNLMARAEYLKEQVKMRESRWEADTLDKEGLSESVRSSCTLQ
# [17] = target: T6, Serine/threonine-protein kinase ULK3 (Homo sapiens); conditions: at 10 µM
# [18] = target: Serine/threonine-protein kinase VRK2 (Homo sapiens) (UniProt Q86Y07); conditions: at 1 µM
# Chain of Serine/threonine-protein kinase VRK2 (Homo sapiens) (Q86Y07 whole entry): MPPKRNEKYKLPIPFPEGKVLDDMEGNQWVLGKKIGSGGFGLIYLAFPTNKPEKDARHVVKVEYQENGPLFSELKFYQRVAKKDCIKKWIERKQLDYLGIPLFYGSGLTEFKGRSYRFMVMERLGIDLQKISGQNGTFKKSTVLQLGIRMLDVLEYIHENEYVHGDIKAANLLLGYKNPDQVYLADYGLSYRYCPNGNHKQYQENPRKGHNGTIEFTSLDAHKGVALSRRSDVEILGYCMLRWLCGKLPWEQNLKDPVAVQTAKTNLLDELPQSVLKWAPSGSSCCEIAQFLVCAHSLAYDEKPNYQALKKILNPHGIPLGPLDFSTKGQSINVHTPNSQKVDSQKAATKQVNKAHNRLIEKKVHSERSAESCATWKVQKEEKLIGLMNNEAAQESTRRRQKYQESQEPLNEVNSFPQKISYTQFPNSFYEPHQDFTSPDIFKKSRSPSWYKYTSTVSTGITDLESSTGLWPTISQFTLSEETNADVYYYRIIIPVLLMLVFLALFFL
# [19] = target: Serine/threonine-protein kinase VRK2 (Homo sapiens) (UniProt Q86Y07); conditions: at 10 µM
# [20] = target: Serine/threonine-protein kinase WNK2 (Homo sapiens) (UniProt Q9Y3S1); conditions: at 1 µM;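 note: residual WNK2 kinase activity expressed as percent of uninhibited control, assayed in MOPS buffer at pH 7.0 containing EDTA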
SMILES,residual activity [1] [%],residual activity [2] [%],residual activity [3] [%],residual activity [4] [%],residual activity [5] [%],residual activity [6] [%],residual activity [7] [%],residual activity [8] [%],residual activity [9] [%],residual activity [10] [%],residual activity [11] [%],residual activity [12] [%],residual activity [13] [%],residual activity [14] [%],residual activity [15] [%],residual activity [16] [%],residual activity [17] [%],residual activity [18],residual activity [19] [%],residual activity [20]
O=Nc1c(-c2c(O)[nH]c3ccccc23)[nH]c2ccccc12,78,53,78,64,22,103,41,0,0,0,0,45,11,93,59,55,12,71% (inactive),28,90% (inactive)
CC(C)n1cnc2c(NCc3ccccc3)nc(NCCCO)nc21,90,89,81,90,89,104,87,93,94,88,98,75,74,106,101,95,90,95% (inactive),69,98% (inactive)
CN(C)c1ccc(/C=C2\C(=O)Nc3ccccc32)cc1,104,101,97,87,68,83,70,10,3,46,5,108,69,107,70,100,49,113% (inactive),87,110% (inactive)
CCN(CC)CCCCN1c2ccccc2Oc2ccc(Cl)cc21,105,102,98,92,78,105,71,90,101,107,87,99,81,116,96,111,98,126% (inactive),99,122% (inactive)
Cc1ccc(S(=O)(=O)/C=C/C#N)cc1,91,107,91,95,90,115,118,105,92,117,105,79,87,109,104,97,98,91% (inactive),97,94% (inactive)
Oc1ccc(-c2nc(-c3ccc(F)cc3)c(-c3ccncc3)[nH]2)cc1,112,83,113,87,55,109,49,107,83,99,61,78,43,112,104,102,95,117% (inactive),86,118% (inactive)
